Active and inactive are the calls of the source.

We go through four compounds from PubChem BioAssay.

The nature of assay [1]: E. coli DRC41 culture turbidity changes, primary screen, E. coli filamentation inducer project, strain DRC41, OD650, 48 h (AID 1152).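 Also: E. coli MC1000 strain DRC41 lacking acrAB efflux pump and sulA.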 The settings on record: E. coli DRC41 (acrAB sulA), higher = more signal, called active from +8 up or from −8 down.
Assay [2] is described as follows: small-molecule binders of probe aLefty1, primary screen, biochemical, small-molecule microarray, 635/667 nm fluorescence (AID 1153).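 Also: score merges spot fluorescence with signal-to-noise ratio from the scanned slide images.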 The settings on record: higher = more signal.
A short description of assay [3]: PSAC antagonists in infected red cells, primary screen, cell-based, P. falciparum Indochina, OD700, 1 h (AID 1154). The settings on record: P. falciparum Indochina infected RBC osmotic lysis, higher = more signal, called active from +8 up or from −8 down.
Assay [4] is described as follows: PSAC antagonists in infected red cells, primary screen, cell-based, P. falciparum Indochina, OD700, 2 h (AID 1155).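 Also: lysis reports solute entry through the parasite surface anion channel PSAC; channel blockers reduce lysis of infected cells.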 Conditions: P. falciparum Indochina infected erythrocytes, osmotic lysis OD700; higher = more signal, called active from +8 up or from −8 down.
A short description of assay [5]: osmotic lysis modulators in infected erythrocytes, primary screen, PSAC antagonist project, cell-based, P. falciparum Indochina, OD700, 3 h (AID 1156). Conditions: higher = more signal, called active from +8 up or from −8 down.
A short description of assay [6]: PSAC antagonists in infected red cells, primary screen, cell-based, P. falciparum Indochina, OD700, 18 h (AID 1157). Conditions: P. falciparum Indochina infected erythrocytes, osmotic lysis OD700, 18 h; higher = more signal, called active from +8 up or from −8 down.
Assay [7] is described as follows: modulators of S6 phosphorylation in cells, primary screen, cell-based, A549, cytoblot, luminescence, serum-stimulated (AID 1158).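 Also: serum-stimulated A549 lung adenocarcinoma cells; signal is phosphorylated S6 detected by cytoblot immunostaining with HRP secondary.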 The settings on record: A549 phospho-S6 cytoblot, 5 h, higher = more signal.
The target in assay [8] is NADPH oxidase 2 (Homo sapiens) (UniProt P04839). As to the kind of experiment: NOX2-dependent H2O2 signal modulators, primary screen, NOX inhibitor project, cell-based, HEK293-NOX2, PMA-stimulated, Amplex Red fluorescence (AID 1159). Also: test concentration not given here. The settings on record: 45 min, higher = more signal, called active from +8 up or from −8 down.
Sequence of NADPH oxidase 2 (Homo sapiens) (P04839 whole entry, looked up): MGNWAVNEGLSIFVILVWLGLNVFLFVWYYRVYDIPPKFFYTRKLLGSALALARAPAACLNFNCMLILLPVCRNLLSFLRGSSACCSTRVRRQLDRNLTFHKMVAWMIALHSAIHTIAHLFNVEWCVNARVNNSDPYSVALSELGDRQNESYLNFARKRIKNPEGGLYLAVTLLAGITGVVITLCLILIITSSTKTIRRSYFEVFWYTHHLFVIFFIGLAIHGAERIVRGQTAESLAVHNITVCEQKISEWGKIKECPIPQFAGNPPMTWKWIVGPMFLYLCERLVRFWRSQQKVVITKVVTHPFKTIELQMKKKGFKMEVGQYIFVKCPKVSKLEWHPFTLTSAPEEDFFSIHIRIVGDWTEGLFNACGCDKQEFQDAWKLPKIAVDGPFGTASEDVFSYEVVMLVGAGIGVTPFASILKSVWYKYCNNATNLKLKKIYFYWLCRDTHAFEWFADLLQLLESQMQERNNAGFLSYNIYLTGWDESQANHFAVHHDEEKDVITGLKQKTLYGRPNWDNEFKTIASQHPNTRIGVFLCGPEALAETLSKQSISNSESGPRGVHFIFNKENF
Assay [9] addresses NADPH oxidase 4 (Homo sapiens) (UniProt Q9NPH5). As to the kind of experiment: NOX4-dependent H2O2 signal modulators, primary screen, NOX inhibitor project, cell-based, HEK293-NOX4, tetracycline-induced, Amplex Red fluorescence (AID 1160). The settings on record: 45 min, higher = more signal, called active from +8 up or from −8 down.
For assay [10], the target named is NADPH oxidase 5 (Homo sapiens) (UniProt Q96PH1). As to the kind of experiment: NOX5-dependent H2O2 signal modulators, primary screen, NOX inhibitor project, cell-based, HEK293-NOX5, Amplex Red fluorescence (AID 1161). The settings on record: HEK293-NOX5, ionomycin, 45 min, higher = more signal.
Sequence of NADPH oxidase 5 (Homo sapiens) (Q96PH1 whole entry, looked up): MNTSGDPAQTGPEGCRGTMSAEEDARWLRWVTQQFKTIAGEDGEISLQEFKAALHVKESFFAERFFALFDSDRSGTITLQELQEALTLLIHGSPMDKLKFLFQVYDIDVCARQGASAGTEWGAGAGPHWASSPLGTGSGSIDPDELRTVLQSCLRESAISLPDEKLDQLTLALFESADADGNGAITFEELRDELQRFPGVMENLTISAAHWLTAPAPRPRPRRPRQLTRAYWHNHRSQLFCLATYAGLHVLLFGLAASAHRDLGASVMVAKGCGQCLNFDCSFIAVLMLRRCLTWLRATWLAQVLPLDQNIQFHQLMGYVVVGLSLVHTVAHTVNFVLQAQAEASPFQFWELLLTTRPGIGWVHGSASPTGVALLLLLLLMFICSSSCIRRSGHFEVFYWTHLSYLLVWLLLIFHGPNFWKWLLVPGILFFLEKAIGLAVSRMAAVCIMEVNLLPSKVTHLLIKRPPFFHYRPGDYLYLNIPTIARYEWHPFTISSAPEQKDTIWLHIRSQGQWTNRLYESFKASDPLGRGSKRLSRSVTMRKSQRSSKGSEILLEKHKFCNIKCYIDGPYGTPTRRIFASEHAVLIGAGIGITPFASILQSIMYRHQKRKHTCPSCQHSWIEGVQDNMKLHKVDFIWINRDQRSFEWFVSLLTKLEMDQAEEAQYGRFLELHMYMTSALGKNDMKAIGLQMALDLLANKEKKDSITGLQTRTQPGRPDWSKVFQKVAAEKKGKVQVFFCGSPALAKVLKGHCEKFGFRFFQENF
Assay [11] is described as follows: A549 cell viability effects, profiling panel, calcein-AM fluorescence, 48 h, basal (AID 1162). Also: test concentration not given here. The settings on record: higher = more signal.
Assay [12] is described as follows: adipocyte viability effects, profiling panel, cell-based, 3T3-L1 adipocytes, calcein-AM fluorescence, 48 h, basal (AID 1163). Also: test concentration not given here. Conditions: 3T3-L1 adipocytes viability, higher = more signal.
Assay [13] in a line: HepG2 cell viability effects, profiling panel, calcein-AM fluorescence, 48 h, basal (AID 1164). Also: test concentration not given here. The settings on record: higher = more signal.
A short description of assay [14]: MM1S cell viability effects, profiling panel, calcein-AM fluorescence, 48 h, basal (AID 1165).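 Also: viability of MM1S multiple myeloma cells under basal unstimulated conditions; test concentration not given here.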 The settings on record: higher = more signal.
The nature of assay [15]: basal RPMI8226 viability, no added stimulus, profiling panel, cell-based, calcein-AM fluorescence, 48 h, PK04 Diversity Set (AID 1166).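 Also: cells grown under basal conditions without added stimulus; test concentration not given here.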 Conditions: RPMI8226 myeloma viability, higher = more signal.
Assay [16] in a line: basal HepG2 mitochondrial membrane potential changes, profiling panel, cell-based, JC-1 fluorescence, 24 h, 100 nL compound (AID 1167). Also: test concentration not given here. Conditions: higher = more signal.
A short description of assay [17]: basal 3T3-L1 adipocyte mitochondrial potential changes, profiling panel, cell-based, JC-1 fluorescence, 3T3-L1 adipocytes, 24 h, 100 nL compound (AID 1168). Also: test concentration not given here. The settings on record: JC-1 mitochondrial fluorescence, higher = more signal, called active from +8 up or from −8 down.
The nature of assay [18]: basal RPMI8226 mitochondrial membrane potential changes, profiling panel, cell-based, JC-1 fluorescence, 24 h, 100 nL compound (AID 1169). Also: test concentration not given here. The settings on record: RPMI8226 myeloma, JC-1 mitochondrial potential fluorescence, higher = more signal.
Assay [19] is described as follows: basal MM1S mitochondrial membrane potential changes, profiling panel, cell-based, JC-1 fluorescence, 24 h, 100 nL compound (AID 1170). Also: test concentration not given here. Conditions: higher = more signal.
The nature of assay [20]: A549 lung cancer cell viability effects, profiling panel, resazurin fluorescence, 24 h, PK04 Diversity Set (AID 1171). Also: test concentration not given here. The settings on record: higher = more signal, called active from +8 up or from −8 down. Background: The colour change of resazurin is a common sign of viable cells or microbes.

Sequence of NADPH oxidase 4 (Homo sapiens) (Q9NPH5 whole entry, looked up): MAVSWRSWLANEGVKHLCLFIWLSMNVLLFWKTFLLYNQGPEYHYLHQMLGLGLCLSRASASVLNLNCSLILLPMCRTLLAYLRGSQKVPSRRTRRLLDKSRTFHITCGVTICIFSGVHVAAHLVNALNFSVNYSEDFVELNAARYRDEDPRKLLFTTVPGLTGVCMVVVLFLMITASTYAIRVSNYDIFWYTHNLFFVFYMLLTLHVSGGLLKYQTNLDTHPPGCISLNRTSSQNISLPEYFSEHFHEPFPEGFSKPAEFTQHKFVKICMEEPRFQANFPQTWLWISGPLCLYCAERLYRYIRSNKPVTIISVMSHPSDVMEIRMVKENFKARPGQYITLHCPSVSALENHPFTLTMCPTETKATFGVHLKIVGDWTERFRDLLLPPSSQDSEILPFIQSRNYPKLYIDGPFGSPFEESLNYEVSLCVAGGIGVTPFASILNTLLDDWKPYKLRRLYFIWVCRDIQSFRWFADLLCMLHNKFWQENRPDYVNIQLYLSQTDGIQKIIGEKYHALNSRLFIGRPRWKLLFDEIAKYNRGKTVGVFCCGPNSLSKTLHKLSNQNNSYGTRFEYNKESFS

On to `COc1cc2c(cc1O)C(C1CC1)N(Cc1ccc([N+](=O)[O-])o1)CC2` (stereo not given), for which the z-score in assay [1] is -1.03 (inactive); in assay [3], 23.7 (active); in [4], 6.01 (inactive); in [5] it was 0.359 (inactive); in assay [6], 0.892 (inactive); in assay [7] it was 0.106. Also, the z-score was -4.17 (inactive) in assay [8]; -2.46 (inactive) in [9]; -3.45 in assay [10]; -0.37 in assay [11]; 0.393 in assay [12]; -0.181 in assay [13]. In addition, the z-score in assay [14] is -0.201; in assay [15] it was 0.741; in assay [16], -1.57; in assay [17], -0.0836 (inactive); in [18] it was -0.748; in [19], 0.0309. The z-score in [20] was 0.533 (inactive). In assay [2], this compound showed a composite z-score of 0.0446.
As for `C=CCC(OC(C)=O)[C@@H]1[C@@H](N(Cc2ccc(-c3cccc(C(F)(F)F)c3)o2)C(=O)Cc2ccc(F)cc2)c2cc(OCCCO)ccc2N1C(=O)c1ccc2ccccc2c1` (stereo not given in full), the z-score is -0.353 (inactive) in [1]; 0.05 (inactive) in assay [3]; -0.213 (inactive) in assay [4]; 0.337 (inactive) in [5]; 0.161 (inactive) in assay [6]; 0.531 in [7]. The z-score is -2.05 (inactive) in [8]; 0.631 (inactive) in [9]; 0.0399 in assay [10]; -0.292 in assay [11]; 0.499 in assay [12]; 0.966 in assay [13]. In addition, the z-score in assay [14] is 0.353; in assay [15], 0.366; in assay [16] it was 2.03; in assay [17], 0.294 (inactive); in assay [18], -0.793; in assay [19], 0.251. For the same compound, the z-score in assay [20] is 0.116 (inactive). The composite z-score in assay [2] stood at 0.0732.
`C[N+](C)(C)CCCCCCNC(=O)[C@H]1C[C@H]2C(=O)NCC(=O)N2[C@H]1c1cccc(OCCO)c1`: the z-score is -0.191 (inactive) in assay [1]; 2.76 (inactive) in assay [3]; 0.462 (inactive) in assay [4]; -1.36 (inactive) in [5]; 0.179 (inactive) in assay [6]; 0.142 in assay [7]. Also, the z-score in assay [8] is 0.752 (inactive); in [9], 1.12 (inactive); in [10] it was 1.24; in assay [11], -0.292; in assay [12], -0.207; in assay [13], -0.528. Besides, the z-score in [14] was 0.112; in assay [15] it was 0.579; in [16], -1.52; in assay [17], -0.529 (inactive); in [18] it was 0.0573; in [19] it was 0.127. The z-score in assay [20] was 0.749 (inactive). In assay [2], this compound returned a composite z-score of -0.259.
As to `CCCC=C(CCC)[C@@H](NS(=O)(=O)c1ccc(Cl)cc1)c1ccccc1`, the z-score in [1] was -2.04 (inactive); in assay [3], 1.02 (inactive); in [4] it was 0.1 (inactive); in assay [5] it was 1.16 (inactive); in assay [6], 0.814 (inactive); in assay [7], 0.717. Besides, the z-score in assay [8] was -1.64 (inactive); in [9] it was -3.24 (inactive); in assay [10] it was 1.59; in assay [11], -1.61; in assay [12], -0.224; in assay [13] it was -1.42. For the same compound, the z-score in [14] is -1.18; in assay [15], -3.77; in [16], -3.69; in [17] it was 0.0744 (inactive); in assay [18], -0.372; in assay [19], -0.676. Also, in assay [20], the z-score was 2.17 (inactive). In assay [2], the composite z-score came to 0.345.
